From PubChem
Pf growth 96h: P. falciparum growth inhibition at 96 hours. 320,000 compounds, 6.9% hits. P. falciparum luciferase reporter growth, 96 h. Potency, µM (titrated, usually from 28.7 µM), inactives show at the highest dose activity change, negative = inhibition, actives largely listed as inhibitors. AID 504834; also: % is scaled to controls: 0 for no effect and ±100 for the full control effect
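Compounds incubated with erythrocytes infected by luciferase-expressing P. falciparum (2% hematocrit, 0.05% parasitemia final) for 96 hours, 37 C in 5% CO2. Growth inhibition scored as decreased luciferase luminescence.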
AmpC inh no detg: blocks E. coli AmpC beta-lactamase in detergent-free assay | AmpC nitrocefin hydrolysis, absorbance 480 nm, 0.0001% Triton | Potency, µM (highest dose often 57.1 µM), for inactives: at the top dose activity change, negative = inhibition, usual class: inhibitors | 330,000 compounds, 0.52% hits | AID 485341;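 also: plate controls were no compound for no effect and no enzyme for full effect; nearly all actives have a fitted effect of over 20% in size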
Target sequence (P00811 whole entry, looked up): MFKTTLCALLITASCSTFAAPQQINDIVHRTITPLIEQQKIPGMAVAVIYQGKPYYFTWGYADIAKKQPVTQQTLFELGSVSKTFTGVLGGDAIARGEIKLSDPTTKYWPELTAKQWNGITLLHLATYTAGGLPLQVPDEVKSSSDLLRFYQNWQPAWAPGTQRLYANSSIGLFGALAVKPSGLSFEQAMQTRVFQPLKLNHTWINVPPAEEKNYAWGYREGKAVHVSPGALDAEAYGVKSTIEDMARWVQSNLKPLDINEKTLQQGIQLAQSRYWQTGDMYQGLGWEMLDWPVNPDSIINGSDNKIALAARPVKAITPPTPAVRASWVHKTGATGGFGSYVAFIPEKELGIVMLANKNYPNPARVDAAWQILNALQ
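20 mM phosphate pH 7.0 + 0.01% (detergent screen) or 0.0001% Triton X-100; 5.3 nM AmpC reagent; cpd preinc 15 min RT; nitrocefin (800 uM stock) to start; A480 q20 s × 4 min; Activity was normalised to no-enzyme and no-compound control wells.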
Sm TGR inh: blocks Schistosoma mansoni thioredoxin glutathione reductase | 360,000 compounds, 3% hits | Potency, µM (titrated, usually from 114 µM), for inactives: top-dose activity change, negative = inhibition, usual class: inhibitors | Q962Y6 | purified TGR, DTNB reduction, TNB absorbance 405 nm | AID 485364; also: % is scaled to controls: 0 for no effect and ±100 for the full control effect; nearly all actives have a fitted effect of over 60% in size
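Kinetic colorimetric format: TGR-catalysed, NADPH-driven DTNB reduction monitored via TNB absorbance. Enzyme dispensed at 20 nM; compound exposure 15 min at room temperature before reaction start.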
SARS PLP yeast: inhibitors of SARS-CoV papain-like protease in yeast. S. cerevisiae expressing SARS-CoV PLpro, growth rescue. Potency, µM (highest dose often 32.9 µM), without a hit: at the top dose activity, positive = growth rescue, hits mostly activators. 330,000 compounds, 0.19% hits. AID 485353; calls by dose curve; also: 0% is about no effect; nearly all actives have a fitted effect of over 55% in size
AmpC inh detg: blocks E. coli AmpC beta-lactamase in detergent assay; AmpC hydrolysis of nitrocefin, absorbance 480 nm, 0.01% Triton; Potency, µM (titrated, usually from 114 µM), for the others: top-dose activity change, negative = inhibition, most hits filed as inhibitors; 370,000 compounds, 0.041% hits; AID 485294;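 also: 0% = no-compound wells and -100% = no-enzyme wells; nearly all actives have a fitted effect of over 25% in size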
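20 mM phosphate pH 7.0 + 0.01% (detergent screen) or 0.0001% Triton X-100; 5.3 nM AmpC reagent; cpd preinc 15 min RT; nitrocefin (800 uM stock) to start; A480 q20 s × 4 min; Activity was normalised to no-enzyme and no-compound control wells.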
Pf growth 48h: inhibits P. falciparum growth in the first generation, 48 h | 310,000 compounds, 5.9% hits | P. falciparum luciferase growth in erythrocytes, 48 h | Potency, µM (doses to about 28.7 µM), for the others: at the top dose activity change, negative = inhibition, actives largely listed as inhibitors | AID 504832; also: % is scaled to controls: 0 for no effect and ±100 for the full control effect
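Luminescence readout; reporter = integrated firefly luciferase in P. falciparum. RBC culture at 2% hematocrit, 0.1% parasitemia final, 37 C/5% CO2; decreased signal taken as growth inhibition.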
* = called active by the depositor; ? = inconclusive; nt = not tested or not shown; [ ] = remark or other dose. Hits are enriched below; roughly 12% of the tested compounds scored in any of these assays. Unless noted, calls follow the shape of the dose curve; as a rule, active = well fitted curve in the direction sought with a large enough effect; inconclusive = small, poorly fitted or top-dose-only effect, or another doubt; inactive = no such curve, though single readings can be large; an effect the other way counts as inactive or inconclusive. Potency is read from the fitted curve at half-maximal effect.

SMILES	Pf growth 96h	AmpC inh no detg	Sm TGR inh	SARS PLP yeast	AmpC inh detg	Pf growth 48h
CCN(CC)CCN1C(=O)c2ccccc2NC1c1ccc(F)cc1 (centres undefined)	?	-12%	6%	6%	-12%	?
O=C(NC1CCCCC1)C1CN(S(=O)(=O)c2ccccc2)CCN1S(=O)(=O)c1ccccc1 (centres undefined)	12µM*	-21%	-8%	1%	?	-9%
COc1ccc(C(=O)c2sc(Nc3cccc(OC)c3)c(C(=O)Nc3cccc(C)c3C)c2N)cc1	12µM*	-23%	-3%	7%	2%	nt
COc1ccccc1/C=C/C1(C(=O)NC2CCCC2)CC(=O)N1c1ccc(C)cc1 (centres undefined)	-16%	48%	0%	1%	-7%	?
O=C(NCC(O)CO)c1csc(Nc2cccc3ccccc23)n1 (centres undefined)	1%	1%	7%	-4%	-14%	-27%
O=C(O)c1ccc(-n2[nH]c3c(c2=O)CCCC3)cc1	8%	-10%	35µM*	-1%	-4%	23%
Cc1ccc(Cn2c(=N)n(CC(O)COc3ccccc3)c3ccccc32)cc1 (centres undefined)	1.7µM*	30%	4%	-1%	10%	nt
CSCCNC(=O)c1ccc2nc(C3CCCCC3)oc2c1	?	2%	0%	-7%	-16%	?
CC(/C=C/c1ccc(C)o1)=C\C(=O)O	132%	1%	7.9µM*	-8%	-1%	-8%
CCCCOc1ccc(S(=O)(=O)Nc2cccc(-c3ccc(N4CCOCC4)nn3)c2)cc1	nt	nt	5%	nt	?	nt
CCCN(CCC)S(=O)(=O)c1ccc(NS(C)(=O)=O)cc1	8%	-18%	3%	5%	-5%	9%
CSc1nc(N)c2c3c(sc2n1)COC(C(C)C)C3 (centres undefined)	5.2µM*	-21%	-21%	4%	?	nt
C[C@H](CO)N1C[C@H](C)[C@@H](CN(C)S(C)(=O)=O)Oc2ccc(N(C)C)cc2C1=O	nt	-1%	nt	-5%	nt	nt
Cc1ccc(-c2cc(NC(=O)C(C)Oc3ccccc3F)on2)cc1 (centres undefined)	nt	nt	2%	nt	16%	nt
COc1ccc(CCNC(=O)c2nnn(CC(=O)Nc3ccc(C)cc3C)c2N)cc1OC	?	34%	6%	-4%	3%	21%
COc1ccc(C=O)cc1COc1ccc(Cl)cc1[N+](=O)[O-]	-1%	-2%	-19%	1%	-2%	36%
COc1cccc(CN(C)C(=O)c2ccc(NC(=O)CC3SC(N4CCCC4)=NC3=O)cc2)c1OC (centres undefined)	6.6µM*	134%	0%	3%	?	?
Cn1nnnc1P(=O)(c1ccccc1)c1ccccc1	10µM*	-10%	14%	0%	?	-13%
C#CCOCCOCCOCCNc1nc(N2CCN(C(=O)[C@H]([C@@H](C)CC)n3cc(CCCN=C(N)N)nn3)CC2)nc(N2CCN(C(=O)[C@H](CCCCN)n3cc(CCCC)nn3)CC2)n1	12µM*	293%	-7%	-9%	?	?
Cc1cccc(-n2c(Cc3ccccc3)nnc2SCc2ccc([N+](=O)[O-])cc2)c1	7.4µM*	82%	-6%	-20%	-8%	?
CCOC(=O)N/N=C\C=C\c1ccco1	?	-23%	22µM*	-5%	?	16%
N#Cc1c(SCC(=O)Nc2nccs2)sc2c(O)cc(=O)[nH]c12	103%	-38%	50µM*	-2%	?	24%
Cc1ccc(C)c(NC(=O)CN2C(=O)CCc3cc(S(=O)(=O)N4CCCCC4)ccc32)c1	nt	nt	-6%	nt	6%	nt
COc1cccc(NC2=C(NCCO)C(=O)c3ccccc3C2=O)c1	-13%	-22%	-5%	-3%	-19%	-28%
